Screens as filed in PubChem.
Compounds with a hit are over-represented: about 6.3% of the library has one in this group of screens.
HepG2 tox-1 = qHTS for Inhibitors of TGF-b: Cytotox Counterscreen. HepG2 CAGA-GFP viability, ATP luminescence, 18 h. Potency, µM (titrated, usually from 46.1 µM), actives largely listed as cytotoxic. hit rate 0.76% among 410,000. AID 588856, 2011
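HepG2 CAGA-GFP cells (1000/well, DMEM with 1% FBS) received compound, then TGF-beta at 500 pg/mL final, and were incubated 18 hours at 37 degrees C. Viability was read by CellTiter-Glo luminescence. Media-only wells were set as complete cell-killing and DMSO as no toxicity.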
VP16 counter = VP16 counterscreen qHTS for inhibitors of ROR gamma transcriptional activity; hit rate 3.5% among 310,000; AID 2546, 2010; Drosophila S2 Gal4-VP16 UAS-luciferase, luminescence, 20 h; Potency, µM (top dose mostly 53.6 µM), usual class: inhibitors;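 further: Gal4-VP16 expression switched on by copper sulfate through the metallothionein promoter; nearly all actives have a fitted effect of over 50% in size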
S2 tox = Viability Counterscreen for Primary qHTS for Inhibitors of ATXN expression | S2 cells (HEK-293 line with an ATXN2-luciferase reporter) viability, CellTiter-Fluor protease fluorescence, 24 h | Potency, µM (titrated, usually from 56.7 µM), usual class: cytotoxic | hit rate 0.49% among 400,000 | AID 651635, 2014; further: nearly all actives have a fitted effect of over 40% in size
ATXN2 expr inh = Primary qHTS for Inhibitors of ATXN expression; HEK-293 ATXN2-luciferase reporter, luminescence, 24 h; Potency, µM (doses to about 57 µM), actives largely listed as inhibitors; hit rate 0.72% among 360,000; AID 1745845, 2022; further: nearly all actives have a fitted effect of over 55% in size
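ATXN2-luciferase reporter cells (luciferase flanked by upstream and downstream ATXN2 gene portions) were treated 24 h at 37 °C with compounds at up to 57 uM. SteadyGlo luminescence gave expression; GF-AFC fluorescence gave viability.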
RORgamma inh = qHTS for inhibitors of ROR gamma transcriptional activity. Drosophila S2 Gal4-RORgamma UAS-luciferase reporter, 20 h. Potency, µM (series often up to 53.6 µM), most hits filed as inhibitors. hit rate 5.4% among 310,000. AID 2551, 2010; further: nearly all actives have a fitted effect of over 60% in size
Target sequence (P51450 whole entry, looked up, the tested form may be a part): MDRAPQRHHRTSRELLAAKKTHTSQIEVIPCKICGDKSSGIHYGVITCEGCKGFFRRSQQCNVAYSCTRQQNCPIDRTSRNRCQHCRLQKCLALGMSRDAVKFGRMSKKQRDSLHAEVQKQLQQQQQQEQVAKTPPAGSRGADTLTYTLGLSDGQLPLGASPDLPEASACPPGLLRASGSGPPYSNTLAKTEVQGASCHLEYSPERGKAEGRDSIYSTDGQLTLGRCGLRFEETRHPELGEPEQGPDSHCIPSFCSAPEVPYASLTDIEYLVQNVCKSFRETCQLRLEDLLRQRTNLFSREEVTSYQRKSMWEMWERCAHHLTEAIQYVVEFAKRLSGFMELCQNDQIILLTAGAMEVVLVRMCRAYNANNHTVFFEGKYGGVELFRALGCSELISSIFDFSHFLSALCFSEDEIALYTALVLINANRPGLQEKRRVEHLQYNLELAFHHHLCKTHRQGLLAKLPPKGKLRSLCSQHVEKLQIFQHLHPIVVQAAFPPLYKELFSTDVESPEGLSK
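Drosophila S2 cells stably expressing Gal4-DBD/mouse RORγ fusion under metallothionein promoter plus UAS-luciferase; compound 1 h, then 700 uM CuSO4 induction for 20 h at ambient temperature; inhibition read as reduced luminescence.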
TGFb inhibitor = qHTS for Inhibitors of TGF-b | Potency, µM (series often up to 46.1 µM), most hits filed as inhibitors | HepG2 CAGA-GFP TGF-b/SMAD3 reporter, GFP fluorescence, 18 h; TGF-beta stimulated, 500 pg/mL final | AID 588855, 2011 | hit rate 1.2% among 410,000; further: nearly all actives have a fitted effect of over 65% in size
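Read-out: total well GFP (ex488/em500-530) summed from mean per-cell fluorescence. Cells: HEPG2 CAGA-GFP, 1% FBS DMEM, 18 h at 37 degrees C with 500 pg/mL final TGF-beta. Unstimulated wells served as the full-inhibition control; stimulated DMSO wells = 0%.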
TGFb CAGA inh = qHTS for Inhibitors of TGF-b: Confirmation of Cherry Picks. shares compounds with TGFb inhibitor. HepG2 CAGA-GFP TGF-b reporter, GFP fluorescence, 18 h; cells stimulated with TGF-beta, 500 pg/mL. Potency, µM (series often up to 46.1 µM), hits mostly inhibitors. hit rate 63% among 1,600. AID 720534, 2013; further: nearly all actives have a fitted effect of over 65% in size
HepG2 tox-2 = qHTS for Inhibitors of TGF-b: Cytotox Counterscreen for Cherry Picks; shares compounds with TGFb inhibitor; HepG2 CAGA-GFP viability, ATP luminescence, 18 h; cells stimulated with TGF-beta, 500 pg/mL; Potency, µM (doses to about 46.1 µM), most hits filed as inhibitors; hit rate 27% among 1,600; AID 720535, 2013; further: nearly all actives have a fitted effect of over 70% in size
CCL64 TGFb inh = qHTS for Inhibitors of TGF-b: CCL64 Cells Orthogonal Assay for Cherry Picks | hit rate 41% among 1,600 | CCL64 CAGA-GFP reporter, TGF-b stimulated, GFP fluorescence, 18 h | AID 720536, 2013 | Potency, µM (top dose mostly 46.1 µM), actives largely listed as inhibitors | shares compounds with TGFb inhibitor; further: nearly all actives have a fitted effect of over 65% in size
TGFb COP inh = qHTS for Inhibitors of TGF-b: Hit Validation in HepG2 Cells using COP promoter; shares compounds with TGFb inhibitor; HepG2 COP-GFP TGF-b reporter, GFP fluorescence, 18 h; cells stimulated by added recombinant TGF-beta; Potency, µM (series often up to 46.1 µM), most hits filed as inhibitors; hit rate 3% among 1,600; further: nearly all actives have a fitted effect of over 70% in size
Of the large screens only hits and unclear results are named; the others gave an inactive call (follow-up assays come after a bar, where shown); ! = a repeat was not active. The call rests on the fitted dose curve; in most records, active means well fitted curve in the direction sought with a large enough effect; inconclusive means small, poorly fitted or top-dose-only effect, or another doubt; inactive means no such curve, though single readings can be large; an effect the other way counts as inactive or inconclusive.

CC(=O)Nc1ccc(C(=O)CSc2ncn(-c3ccccc3)n2)cc1	TGFb inhibitor 2.82µM | TGFb CAGA inh inconclusive | HepG2 tox-2 inactive | CCL64 TGFb inh inactive | TGFb COP inh inactive
Cc1cc(C)nc(SCc2ccc(C(=O)N/N=C/c3ccc(C(=O)O)cc3)cc2)n1	none
O=C(Nc1ccccc1Cc1ccccc1)c1ccccc1NS(=O)(=O)c1ccc(Cl)s1	VP16 counter 12.6µM, ATXN2 expr inh inconclusive, RORgamma inh inconclusive, TGFb inhibitor 4.47µM | TGFb CAGA inh 5.8µM | HepG2 tox-2 10.3µM | CCL64 TGFb inh 9.2µM | TGFb COP inh inactive
O=C(C(c1ccccc1)C(O)c1ccccc1)N1CCOCC1 (configuration not stated)	none (no result: VP16 counter, RORgamma inh)
Cc1ccc(C(=O)Nc2cccc3[nH]c(C(F)(F)F)nc23)cc1	RORgamma inh inconclusive, TGFb inhibitor 11µM | TGFb CAGA inh 15µM | HepG2 tox-2 inconclusive | CCL64 TGFb inh inconclusive | TGFb COP inh inactive
Cc1ccc(NC(=O)C(C)c2ccc(-c3ccccc3)c(F)c2)cc1 (configuration not stated)	VP16 counter inconclusive, RORgamma inh inconclusive, TGFb inhibitor 10µM | TGFb CAGA inh inactive | HepG2 tox-2 inactive | CCL64 TGFb inh inactive | TGFb COP inh inactive
CC(=O)c1cccc(NC(=O)C2CCCN(S(=O)(=O)c3ccc(F)cc3)C2)c1 (configuration not stated)	none
O=C1C(NS(=O)(=O)c2cccs2)=C(N2CCN(Cc3ccccc3)CC2)C(=O)c2ccccc21	HepG2 tox-1 10µM, TGFb inhibitor 8.91µM (no result: ATXN2 expr inh) | TGFb CAGA inh inconclusive | HepG2 tox-2 inactive | CCL64 TGFb inh inactive | TGFb COP inh inactive
CS/C(=N\S(=O)(=O)c1cccs1)Nc1ccc(F)c(Cl)c1	VP16 counter inconclusive, TGFb inhibitor 8.91µM | TGFb CAGA inh inconclusive | HepG2 tox-2 inactive | CCL64 TGFb inh inactive | TGFb COP inh inactive
C(=C\c1ccccc1)/CN1CCN(C(c2ccnc3ccccc23)c2nnnn2-c2ccc3c(c2)OCCO3)CC1 (configuration not stated)	S2 tox inconclusive, TGFb inhibitor inconclusive (no result: VP16 counter, RORgamma inh) | TGFb CAGA inh 14.6µM | HepG2 tox-2 inactive | CCL64 TGFb inh inconclusive | TGFb COP inh inactive
O=C(O)Cc1sc(N/N=C\c2ccccc2)nc1-c1ccccc1	S2 tox inconclusive
Cc1csc2c(N3CCN(C(=O)c4ccc(C(C)(C)C)cc4)CC3)ncnc12	VP16 counter inconclusive, RORgamma inh inconclusive, TGFb inhibitor 11.2µM (no result: ATXN2 expr inh) | TGFb CAGA inh 9.2µM | HepG2 tox-2 inactive | CCL64 TGFb inh inconclusive | TGFb COP inh inactive
COC(=O)C1=C(C)NC(C)=C(C(=O)OCCc2ccc(N3CCN(C(c4ccccc4)c4ccccc4)CC3)cc2)C1c1cccc([N+](=O)[O-])c1 (configuration not stated)	none (no result: HepG2 tox-1, VP16 counter, RORgamma inh, TGFb inhibitor)
COc1ccc(OC)c(Nc2nc3ccccc3n3c(C)nnc23)c1	none (no result: VP16 counter, RORgamma inh)
Cc1ccc(S(=O)(=O)N2CCN(Cc3nc4ccc(C)cc4o3)CC2)c(C)c1	TGFb inhibitor inconclusive (no result: VP16 counter, RORgamma inh)
COc1cccc(CC2(CO)CCCN(Cc3ccc(C)s3)C2)c1 (configuration not stated)	none
S=C(NCCCc1cnc[nH]1)NCCCN(Cc1ccc(Cl)cc1)c1ccc(Br)cc1	TGFb inhibitor inconclusive (no result: VP16 counter, S2 tox, ATXN2 expr inh, RORgamma inh)
Cc1ccc(C)c(NC(=O)c2ccccc2O)c1	VP16 counter inconclusive, RORgamma inh inconclusive, TGFb inhibitor inconclusive
CC(NC(=O)C1CCCN1S(=O)(=O)c1ccccc1)c1ccccc1 (configuration not stated)	TGFb inhibitor inconclusive | TGFb CAGA inh inconclusive | HepG2 tox-2 inactive | CCL64 TGFb inh inactive | TGFb COP inh inactive
C/C(=N/NC(=O)c1ccc(Br)o1)c1cccs1	VP16 counter inconclusive, RORgamma inh inconclusive
CC1=C(C(=O)N(C(C)C)C(C)C)CC(CC(=O)NCCCCc2ccccc2)C(=O)N1Cc1ccc(F)cc1 (configuration not stated)	S2 tox inconclusive, ATXN2 expr inh inconclusive, TGFb inhibitor 7.9µM (no result: VP16 counter, RORgamma inh) | TGFb CAGA inh inconclusive | HepG2 tox-2 inactive | CCL64 TGFb inh 23µM | TGFb COP inh inactive
CC1=C(C(=O)N(C(C)C)C(C)C)CC(CC(=O)NC(c2ccccc2)c2ccccc2)C(=O)N1Cc1ccc(C(C)(C)C)cc1 (configuration not stated)	ATXN2 expr inh inconclusive, TGFb inhibitor 18µM (no result: VP16 counter, RORgamma inh) | TGFb CAGA inh 9.2µM | HepG2 tox-2 inactive | CCL64 TGFb inh inconclusive | TGFb COP inh inactive
O=C1C(=C(O)c2ccccc2)C(=O)c2ccccc21	RORgamma inh inconclusive
O=C(NCc1ccccc1)c1nc(S(=O)(=O)Cc2ccccc2)ncc1Cl	HepG2 tox-1 8.9µM!, VP16 counter 2.8µM, S2 tox inconclusive, RORgamma inh 5µM, TGFb inhibitor 6.3µM (no result: ATXN2 expr inh) | TGFb CAGA inh 4.6µM | HepG2 tox-2 5.2µM | CCL64 TGFb inh 2.3µM | TGFb COP inh 29µM
COc1ccc(CNC(=O)c2c(C)oc3c2C(=O)c2ccccc2C3=O)cc1	HepG2 tox-1 0.89µM, ATXN2 expr inh inconclusive, TGFb inhibitor 1µM | TGFb CAGA inh 0.65µM | HepG2 tox-2 1µM | CCL64 TGFb inh 5.2µM | TGFb COP inh 2.1µM
Cc1[nH]n(-c2ccccc2)c(=S)c1C=NCCCN=Cc1c(C)[nH]n(-c2ccccc2)c1=S	VP16 counter 1.78µM, S2 tox inconclusive, ATXN2 expr inh inconclusive, RORgamma inh 0.631µM, TGFb inhibitor 0.562µM | TGFb CAGA inh inactive | HepG2 tox-2 inactive | CCL64 TGFb inh inactive | TGFb COP inh inactive
